Molecules are shown by their SMILES. Hit rate of the full screen: of about 350,000 compounds, about 31,000 (8.9%) were called active. Roughly 15% stayed inconclusive and do not appear here. What follows is part of a selection rich in actives, with near analogues and random picks from the rest. Entries that show only a call come without a potency. Unmarked numbers belong to inactive results. Calls follow the shape of the dose curve; as a rule, active = well fitted inhibition curve with a large enough effect; inconclusive = small, poorly fitted or top-dose-only effect; inactive = no such curve, though single readings can be large or run the other way.
Potency is read from the fitted curve at half-maximal effect.

Sequence of Histone-lysine N-methyltransferase EHMT2 (Homo sapiens) (Q96KQ7 913-1193 limits assumed): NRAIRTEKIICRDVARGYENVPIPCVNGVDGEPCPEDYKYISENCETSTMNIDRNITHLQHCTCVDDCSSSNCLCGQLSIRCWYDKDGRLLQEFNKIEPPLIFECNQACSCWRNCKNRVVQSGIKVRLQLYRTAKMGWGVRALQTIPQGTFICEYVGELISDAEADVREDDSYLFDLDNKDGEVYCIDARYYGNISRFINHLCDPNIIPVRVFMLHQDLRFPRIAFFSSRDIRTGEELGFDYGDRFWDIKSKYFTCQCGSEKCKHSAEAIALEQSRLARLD

This experiment has as its target Histone-lysine N-methyltransferase EHMT2 (Homo sapiens) (UniProt Q96KQ7). Nature of the experiment: qHTS Assay for Inhibitors of Histone Lysine Methyltransferase G9a. Also: nearly all actives have a fitted effect of over 75% in size. The settings on record: G9a H3K9 monomethylation, AlphaScreen, 2 h; series mostly up to 59 µM. From the text:
Methylated lysines, on the N-terminal tails of histone proteins serve as epigenetic markers to recruit factors that can then modify local chromatin structure to lead to functional consequences. G9a and other members of the SUV39 family of the SET domain-containing superfamily of histone lysine methyltransferases (HMT) have been identified to specifically methylate Lys9 of histone H3 (H3K9). G9a catalyzes the mono- and di-methylation of H3K9 in mammalian euchromatic regions, where the resulting H3K9me2 is indicative of transcriptional repression. […] The inhibition of G9a will result in transcriptional activation and work synergistically with DNA methyltransferase and histone deacetylase inhibitors, to kill cancer cells. This qHTS assay for identification of G9a inhibitors is a chemiluminescence based AlphaScreen (PerkinElmer). Methylation of biotinylated-histone peptide is measured through specific antibody-based detection, in conjunction with streptavidin-coated donor and anti-IgG antibody-coated acceptor beads. The method is particularly well suited for detection of inhibitors acting by the desired histone peptide competitive mechanism and is applicable to testing other HMTs. Although AlphaScreen has significant advantages with its utility in a variety of epigenetic target assays, the primary screening data provided in this deposition should be used with caution due to the prevalence of screening artifacts. An AlphaScreen counterscreen is highly recommended to be run against any putative actives to eliminate non specific artifacts. Alternatively, one can use other AlphaScreen assays in PubChem to filter out promiscuous hits. Quinn et al. A chemiluminescence-based method for identification of histone lysine methyltransferase inhibitors. Mol Biosyst 6(5): 782-8. 2010. PMID: 20567762 [2] Baell,Holloway. New substructure filters for removal of pan assay interference compounds (PAINS) from screening libraries and for their exclusion in bioassays. J Med Chem. 53(7):2719-40. 2010. PMID: 20131845 NIH Molecular Libraries Probe Production Network [MLPCN] NIH Chemical Genomics Center [NCGC] Structural Genomics Consortium (SGC) NIH Grant: 5U54 MH084681-02
To each well of a 1,536w plate, 2ul of HMT enzyme (final 20nM) were added, using a nanoliter dispenser. The G9a- and GLP-inhibitor BIX-01294 (CID: 25150857) are used as an intraplate control, with a 16-point titration in duplicate. A Kalypsys pin-tool transferred 23nl of library compound solution in DMSO to each well. Following a 15 min incubation of enzyme with compounds at room temperature, 1ul mixture of b-H3K9 peptide substrate (final 500nM) and SAM cofactor (final 20uM) were added. Reactions were allowed to proceed at room temperature for 2 hours. Methylated b-H3K9 peptide product was detected with 0.5 ug/mL rabbit polyclonal anti-monomethyl histone H3K9 antibody (Abcam Inc., Cambridge, MA) and 20 ug/mL each streptavidin-coated donor and anti-rabbit IgG acceptor AlphaScreen beads. Antibody and beads were added in a 1ul dispense, for a final volume of 4ul, and plates were incubated, protected from the light, for 10 min at room temperature. Microplates were then read on an EnVision multilabel plate reader using the 1,536 plate HTS AlphaScreen aperture (excitation time 80 ms, measurement time 240 ms).
Turning to `c1cnc(N2CCN(c3ccc4ccccc4n3)CC2)nc1`, the Potency entry was “inactive”.

As to `CC(=O)N1CCc2c(sc(NC(=O)CCS(=O)(=O)c3ccccc3)c2C#N)C1`, the activity, negative = inhibition is 2.65% [at 102 µM]. In the case of `COc1ccc(S(=O)(=O)NC(C)C(=O)N2CCCCCC2)cc1` (stereo not given), the activity, negative = inhibition was 14.2% [at 102 µM].

For the compound `Cc1ccc(N=C2NC(=O)/C(=C/C=C/c3ccco3)S2)cc1C`, the Potency was 10 µM (active). With `O=C(CNS(=O)(=O)c1cccs1)N1CCN(c2ccccc2Cl)CC1`, the Potency result was “inactive”.

Take `Cc1ccc(CNC(=O)CCc2c(C)nc3nc(CNC(=O)OC(C)(C)C)nn3c2C)cc1`: the Potency result was “inactive”. On to `CCNC(=S)N1CCN(CCN=CC2=C(O)CC(C)(C)CC2=O)CC1`, for which the activity, negative = inhibition was 26.3% [at 102 µM].

In the case of `Cc1nn(-c2ccccc2)c2c1C(c1ccc(F)cc1)C(C#N)=C(N)O2` (stereo not given), the Potency is 50.1 µM (active). Consider `Cn1cc(CNC(=O)c2ccc(OC3CCN(Cc4ccccn4)CC3)cc2)cn1`, for which the Potency result was “inactive”. Consider `COc1ccc(C(=O)Nc2ccc(C3(C#N)CCCC3)cc2)cc1OC`, for which the activity, negative = inhibition was 5.57% [at 0.501 µM]. On to `Cc1cc(NS(=O)(=O)c2ccc3oc(=O)c4ncn(C)c4c3c2)ccc1Br`, for which the Potency result is “inactive”. Consider `COc1ccccc1N1N=C(c2cccs2)CC1c1ccccc1` (stereo not given), for which the Potency entry is “inactive”. As for `O=C(CN1CCN(S(=O)(=O)c2ccc(F)cc2)CC1)Nc1ccccc1F`, the Potency result is “inactive”. Same read-out and setting: the value for `Clc1ccc(CSc2nncn3c2cc2occc23)cc1` was 12.6 µM (active). As for `N=C1/C(=C/c2cccn2-c2cccc([N+](=O)[O-])c2)C(=O)N=C2SC=CN12`, the activity, negative = inhibition was 29.7% [at 102 µM]. Regarding `CCN(CC)S(=O)(=O)c1ccc(N2CCOCC2)c(NC(=O)C2COc3ccccc3O2)c1` (stereo not given), the Potency result was “inactive”. In the case of `Cc1ccc2oc(C(=O)N3CCN(C)C[C@@H]3C(C)C)c(C)c2c1`, the Potency result is “inactive”. `O=C1N(Cc2ccccc2)c2ccc(Cl)cc2C1(O)c1c[nH]c2ccccc12` (stereo not given): the Potency entry was “inactive”. As to `COc1ccc(C(=O)NN2C(=O)C3C(c4ccccc4)C=CC(c4ccccc4)C3C2=O)cc1` (stereo not given), the Potency result is “inactive”. Consider `CCOC(=O)c1cnc2ccc(F)cc2c1Nc1ccc2c(c1)OCCO2`, for which the Potency entry is “inactive”. For the compound `COc1ccc(Cc2nc3ccc(C(=O)NCC4CCOCC4)cc3o2)cc1OC`, the Potency result is “inactive”. The same measure, in the same setting: the value for `CCOC(=O)C1=C(N)N(c2ccc(C)cc2)C2=C(C(=O)CCC2)C1c1cccs1` (stereo not given) was “inactive”. Consider `Cc1ccccc1C(=O)NCc1nc(-c2ccc(Cl)cc2)no1`, for which the Potency entry is “inactive”.

As for `Nc1c(N(CCCO)C(=O)C2CCCC2)c(=O)[nH]c(=O)n1Cc1ccccc1`, the Potency result is “inactive”. For the compound `CCOC(=O)N1CCN(S(=O)(=O)c2ccc3c(c2)C(C)C(=O)N3)CC1` (stereo not given), the activity, negative = inhibition is 14.1% [at 12.7 µM]. `COc1cc(OC)c(N2CC(C(=O)Nc3cc(Cl)ccc3N3CCOCC3)CC2=O)cc1Cl` (stereo not given): the Potency entry is “inactive”. With `C/C(=N/Nc1ccc(Cl)cc1)c1cnnc(-c2ccccc2)n1`, the Potency was 39.8 µM (active).

Regarding `COC(=O)C(CC(=O)Nc1cc(C)ccc1C)Nc1ccccc1OC` (stereo not given), the activity, negative = inhibition was -11.9% [at 2.33 µM]. Turning to `CCOC(=O)c1ccc(NC(=O)CCS(=O)(=O)c2ccc3c(c2)oc(=O)n3C)cc1`, the Potency result was “inactive”.

Turning to `COc1ccc(S(=O)(=O)NCC(c2ccc(N(C)C)cc2)N2CCc3ccccc32)cc1OC` (stereo not given), the Potency was 14.1 µM (active). For the compound `Cc1ccccc1-c1n[nH]c(=S)n1/N=C/c1ccc(-c2ccccc2Br)o1`, the Potency is 12.6 µM (active).

For the compound `CCCCn1c(N)c(N(CCC(C)C)C(=O)COC(=O)c2cccnc2OCC)c(=O)[nH]c1=O`, the Potency entry was “inactive”.

`CC(=O)Nc1ccc(-c2csc(NC(=O)Nc3ccccc3)n2)cc1`: the Potency was 44.7 µM (active). As to `CC(C)C(=O)Nc1nnc(SCC(=O)N2C(C)CCCC2C)s1` (stereo not given), the Potency is 79.4 µM (active). On to `COCCSc1nnc(NC(=O)CCS(=O)(=O)Cc2ccccc2)s1`, for which the Potency result was “inactive”. For the compound `O=C(c1ccc(-n2cnnn2)cc1)N1CCN(C(c2ccccc2)c2ccccc2)CC1`, the Potency entry was “inactive”.

With `COc1cc2c(cc1OC)C(COc1ccc(F)cc1)N(C(=O)c1ccccc1F)CC2` (stereo not given), the Potency entry is “inactive”. In the case of `COc1ccc(NC(=O)c2ccc3nc(CCc4ccccc4)oc3c2)c(OC)c1`, the Potency entry was “inactive”. As for `CC(C)CNC(=S)NNC(=O)c1nn(C)cc1Cl`, the Potency entry is “inactive”. With `O=C(NCC(=O)N1CCCC(C(F)(F)F)C1)c1ccccc1F` (stereo not given), the Potency entry was “inactive”. As to `Cc1ccc(C(=O)N/N=C\c2cc(Br)c(Br)o2)cn1`, the Potency is 50.1 µM (active). In the case of `CC1CC(C)CN(CCOc2cccc3ccccc23)C1` (stereo not given), the activity, negative = inhibition was 17.4% [at 2.33 µM]. For `CN(C(=O)C1CCN(c2ncnc3c2nc2n3CCCCC2)CC1)C1CCCCC1`, the activity, negative = inhibition was 5.93% [at 102 µM]. Take `CCCCNC(=O)CSc1nc2cc3c(cc2c(=O)n1CCCCCC(=O)NCc1ccc2c(c1)OCO2)OCO3`: the Potency result is “inactive”. For the compound `Cc1ccc(C(C)C)c(OCCSc2nc3ccccc3n2CC(=O)O)c1`, the Potency entry was “inactive”. For the compound `Cc1cccn2c(=O)c(/C=C3\SC(=S)N(CC(C)C)C3=O)c(NCCCOC(C)C)nc12`, the activity, negative = inhibition is 17.9% [at 102 µM]. As for `COc1ccc(NC(=O)CN(C)C(=O)c2cc(-c3ccc(C)o3)nc3ccccc23)cc1`, the Potency was 4.47 µM (active). As to `O=C(O)c1ccccc1C(=O)Nc1ccccc1[N+](=O)[O-]`, the Potency result is “inactive”. The same measure, in the same setting: the value for `COc1ccccc1NC(=O)c1sc2nc(C)c(C(=O)Nc3ccc(Cl)cc3)c(-c3ccc(Br)cc3)c2c1N` was “inactive”. As to `Cc1cc(-c2ccc(C)c(S(=O)(=O)Nc3ccc(S(N)(=O)=O)cc3)c2)on1`, the Potency result is “inactive”. Take `COCCNC(=O)c1ccc2c(c1)N=C(C)c1cc(C)ccc1S2`: the Potency result was “inactive”. Still for that read-out and setting: the value for `Cc1ccc2c(=O)c(C(=O)c3ccc(Cl)cc3)cn(CC(=O)NC3CCCCC3)c2n1` was “inactive”. `O=C(OCC1OC(Oc2ccc(O)cc2)C(O)C(O)C1O)c1ccccc1` (stereo not given): the activity, negative = inhibition was 2.48% [at 12.7 µM].

For the compound `COCCCC1CCN(C(=O)C2CCC(=O)N(C3CCCCCC3)C2)CC1` (stereo not given), the Potency entry was “inactive”.

`CCc1noc(C)c1C(=O)NNC(=O)c1ccc(F)cc1`: the Potency entry was “inactive”. The same measure, in the same setting: the value for `Cc1cc(N2CCOCC2)nc2ccc(NC(=S)N3CCN(Cc4ccccc4)CC3)cc12` was 50.1 µM (active); that for `O=C(c1cccs1)c1cn(CCOc2ccc(Cl)cc2)c2ccccc12` was “inactive”; that for `Cc1ccc(-c2nc3ccccn3c2Nc2c(C)cccc2C)o1` was 12.6 µM (active). `O=C(NCCCc1ccccc1)c1cc(COc2c(F)cccc2F)on1`: the Potency result is “inactive”. For `COc1cc(OC)cc(-c2nc3nc(C)c(CCC(=O)Nc4ccc(C)cc4)c(C)n3n2)c1`, the Potency result was “inactive”.

The record behind these values is PubChem BioAssay AID504332 (National Center for Advancing Translational Sciences (NCATS), 2011).
